In PubChem BioAssay (EPA / NIEHS):
The source made the active and inactive calls. Rule for the calls: active = hit-call score of the fitted dose curve at least 0.9, where 1 is the maximum; inactive = score below 0.9.

Assays:
[1] = ATG_E_Box_CIS: Attagene CIS-FACTORIAL HepG2 Assay for human Enhancer Box (E-box) (AID 2282936); details: HepG2 E-box cis-reporter transcription, actives raise or lower the signal
Outline: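 Cells: HepG2 (human liver), transient MRTU transfection. Exposure 24 h. RNA → oligo(dT) RT → PCR → 6-FAM label → HpaI → CE. Activity fitted both directions relative to DMSO.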

[2] = ATG_M_61_CIS: Attagene CIS-FACTORIAL HepG2 Assay for M61 Transcription Factor (Internal Marker) (AID 2282937); details: HepG2 Attagene CIS-FACTORIAL M61 internal marker reporter; actives raise or lower the signal
Outline: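 Multiplexed reporter mRNA assay, HepG2 human hepatoma cells, 24 h treatment. Signal: FAM-labelled, HpaI-digested RT-PCR fragments by CE. Fit: bidirectional, baseline DMSO.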

[3] = ATG_EGR_CIS: Attagene CIS-FACTORIAL HepG2 Assay for human Early Growth Response 1 (EGR1) (AID 2282938); details: HepG2 Attagene CIS-FACTORIAL EGR reporter mRNA; actives raise or lower the signal
Outline: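 Multiplexed cis-reporter system in human hepatoma HepG2 cells, transiently transfected. Cells are dosed for 24 h; reporter transcripts are amplified, fluorescently tagged and sized by capillary electrophoresis, with DMSO as negative control.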

[4] = ATG_M_19_CIS: Attagene CIS-FACTORIAL HepG2 Assay for M19 Transcription Factor (Internal Marker) (AID 2282939); details: HepG2 Attagene CIS-FACTORIAL M19 internal marker reporter; actives raise or lower the signal
Outline: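 Transfect HepG2 with MRTU reporter library → dose chemical, 24 h → isolate total RNA, reverse-transcribe with oligo(dT) → PCR, 6-FAM label, HpaI cut (2 h, 37 C) → capillary electrophoresis. Bidirectional fit vs DMSO.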

[5] = ATG_Ets_CIS: Attagene CIS-FACTORIAL HepG2 Assay for human Erythroblast Transformation Specific (ETS) (AID 2282941); details: HepG2 ETS cis-reporter transcription, actives raise or lower the signal
Outline: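 Human HepG2 hepatoma cells were transiently transfected with promoter-driven reporter constructs and treated for 24 hours. Reporter transcripts were quantified by RT-PCR with fluorescent primer extension; bidirectional curve fitting used DMSO as reference.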

[6] = biological target: Hepatocyte nuclear factor 3-beta (Homo sapiens) (UniProt Q9Y261); experiment: ATG_FoxA2_CIS: Attagene CIS-FACTORIAL HepG2 Assay for human Forkhead box A2 (FOXA2) (AID 2282942); details: HepG2 cis-reporter transcription factor activity, 24 h; actives raise or lower the signal
Sequence of Hepatocyte nuclear factor 3-beta (Homo sapiens) (Q9Y261 whole entry, looked up): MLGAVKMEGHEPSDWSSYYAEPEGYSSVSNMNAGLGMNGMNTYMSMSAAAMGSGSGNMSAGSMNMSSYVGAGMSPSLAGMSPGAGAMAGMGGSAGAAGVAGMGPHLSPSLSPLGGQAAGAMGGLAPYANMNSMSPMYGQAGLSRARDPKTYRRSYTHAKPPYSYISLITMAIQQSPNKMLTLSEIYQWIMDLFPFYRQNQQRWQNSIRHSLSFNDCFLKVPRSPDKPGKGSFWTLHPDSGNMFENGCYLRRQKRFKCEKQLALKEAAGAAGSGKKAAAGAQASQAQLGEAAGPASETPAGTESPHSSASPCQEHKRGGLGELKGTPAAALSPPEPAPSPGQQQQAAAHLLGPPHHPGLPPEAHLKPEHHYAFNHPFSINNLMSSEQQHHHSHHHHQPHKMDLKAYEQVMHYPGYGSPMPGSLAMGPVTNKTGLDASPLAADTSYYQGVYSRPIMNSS
Outline: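 Multiplexed cis-element reporter assay in transiently transfected HepG2. Twenty-four hours post-dosing, RNA was reverse-transcribed, amplified, FAM-labelled, HpaI-digested and separated by CE. Activity gain or loss relative to DMSO.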

[7] = ATG_GATA_CIS: Attagene CIS-FACTORIAL HepG2 Assay for human GATA Binding Protein (AID 2282944); details: HepG2 GATA cis-element reporter, Attagene multiplex mRNA; actives raise or lower the signal
Outline: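 Transient MRTU transfection, HepG2, 24 h compound exposure. Total RNA → oligo(dT) RT → PCR → 6-FAM primer extension → HpaI cut → CE. Bidirectional fit vs DMSO.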

[8] = ATG_GLI_CIS: Attagene CIS-FACTORIAL HepG2 Assay for human Zinc Finger Protein GLI1 (AID 2282945); details: HepG2, Attagene cis-factorial reporter mRNA, GLI element; actives raise or lower the signal
Outline: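 Bidirectional curve fits relative to DMSO, using reporter mRNA levels from RT-PCR plus capillary electrophoresis. Cells were HepG2 transiently carrying cis-regulated reporter constructs, harvested 24 h after dosing.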

[9] = ATG_ERE_CIS: Attagene CIS-FACTORIAL HepG2 Assay for Estrogen Response Element (ERE) (AID 2282940); details: HepG2 ERE cis-reporter, Attagene RNA transcript; actives raise or lower the signal
Outline: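 Transient MRTU transfection of human HepG2; cis-element promoters; 24 h dosing; total RNA → RT (oligo dT) → PCR → 6-FAM primer extension → HpaI digest → CE fluorescence. Bidirectional fit, DMSO baseline.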

[10] = ATG_FoxO_CIS: Attagene CIS-FACTORIAL HepG2 Assay for human Forkhead box O (FoxO) (AID 2282943); details: HepG2 Attagene cis-reporter, FoxO element, mRNA; actives raise or lower the signal
Outline: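 HepG2, transient MRTU transfection (cis element, endogenous TFs). Dose 24 h. TriZol RNA → oligo(dT) RT → PCR → 6-FAM primer extension → HpaI cut → CE. Gain/loss vs DMSO.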

Structure (SMILES)	outcome [1]	outcome [2]	outcome [3]	outcome [4]	outcome [5]	outcome [6]	outcome [7]	outcome [8]	outcome [9]	outcome [10]	AC50 [9]	AC50 [8]	AC50 [1]	AC50 [3]
CC1(C)Cc2cccc(O)c2O1	inactive	inactive	inactive	inactive	inactive	inactive	inactive	inactive	–	–	–	–	–	–
Cn1sc(Cl)cc1=O	inactive	inactive	inactive	inactive	inactive	inactive	inactive	inactive	–	–	–	–	–	–
CN(CCCC(=O)c1cccnc1)N=O	inactive	inactive	inactive	–	inactive	inactive	inactive	inactive	inactive	inactive	–	–	–	–
CCc1ccccc1C	inactive	inactive	inactive	inactive	inactive	inactive	inactive	inactive	–	inactive	–	–	–	–
Cc1ccc(N)cc1Cl	inactive	inactive	inactive	inactive	inactive	inactive	inactive	inactive	–	–	–	–	–	–
CCOP(=S)(OCC)Oc1nc(Cl)c(Cl)cc1Cl	inactive	inactive	inactive	–	inactive	inactive	inactive	–	–	–	27.5 µM (active)	71.9 µM (active)	–	–
CCC[CH2][Sn]([Cl])([Cl])[Cl]	inactive	inactive	inactive	–	inactive	inactive	inactive	inactive	–	inactive	–	–	–	–
CCOC(=O)Nc1cccc(OC(=O)Nc2ccccc2)c1	inactive	inactive	inactive	–	inactive	inactive	inactive	inactive	–	inactive	–	–	–	–
CCNc1nc(NC(C)(C)C)nc(SC)n1	–	inactive	inactive	–	inactive	inactive	inactive	inactive	inactive	inactive	–	–	160 µM (active)	–
Nc1ccc(N=Nc2ccc(-c3ccc(N=Nc4c(S(=O)(=O)O)cc5cc(S(=O)(=O)O)c(N=Nc6ccccc6)c(O)c5c4N)cc3)cc2)c(N)c1	inactive	inactive	inactive	–	inactive	inactive	inactive	inactive	–	–	24.8 µM (active)	–	–	–
COC[C@H](C)N(C(=O)CCl)c1c(C)csc1C	inactive	inactive	inactive	inactive	inactive	inactive	inactive	inactive	–	–	–	–	–	–
C(=NC1CCCCC1)=NC1CCCCC1	–	inactive	–	inactive	inactive	inactive	inactive	inactive	–	–	–	–	33.4 µM (active)	3.17 µM (active)
O=[N+]([O-])c1ccc2c3c(cccc13)CC2	inactive	inactive	inactive	–	inactive	inactive	inactive	inactive	inactive	inactive	–	–	–	–
Cc1cc(=O)[nH]o1	inactive	inactive	inactive	–	inactive	inactive	inactive	inactive	inactive	inactive	–	–	–	–
